# Screening results as filed in PubChem BioAssay.
# rCAG RNA binder = binds r(CAG) RNA repeats; 370,000 compounds, 1.3% hits; r(CAG) RNA repeat, TO-PRO-1 dye displacement fluorescence; inhibition, % at 3 µM; AID 651821;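 active means inhibition above the plate cutoff, the mean of all test compounds on that plate plus 3 SD, cut at about 35% in these data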;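 further: 0% = DMSO alone and 100% = 100 µM mitoxantrone as full dye displacement; higher means more dye released from RNA so lower well fluorescence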
# DSG3 Ab inh = human desmoglein-3 autoantibody binding inhibition; 310,000 compounds, 0.48% hits; P32926; DSG3-coupled beads, scFv-anti-DSG3-GFP binding, flow cytometry; stronger effect = lower value; binding (percent of control), % at 10 µM;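 active means binding more than 3 SD below its plate's average and above zero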;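 further: hits lower antibody fragment binding to DSG3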
# MPTP inh = permeability transition pore inhibition; AID 602449; inhibition, % at 10 µM; isolated mouse mitochondria, Ca2+ swelling absorbance, 30 min; 360,000 compounds, 1.4% hits;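 active means inhibition of 50% or more, scaled per plate between neutral and stimulator controls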;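 further: 0% = DMSO wells given calcium and 100% = 1 mM EGTA wells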
# ADAM10 inh = inhibits human ADAM10. O14672. recombinant ADAM10, EDANS/DABCYL FRET peptide cleavage, 3 h. inhibition, % at 7 µM. 370,000 compounds, 0.62% hits;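 active means inhibition above a per-campaign cutoff equal to the mean of compounds falling between control-based bounds plus 3 SD, cut at about 20% in these data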;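 further: 0% = DMSO wells while the 100% control is not disclosed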
# Target sequence (O14672 214-748 limits assumed): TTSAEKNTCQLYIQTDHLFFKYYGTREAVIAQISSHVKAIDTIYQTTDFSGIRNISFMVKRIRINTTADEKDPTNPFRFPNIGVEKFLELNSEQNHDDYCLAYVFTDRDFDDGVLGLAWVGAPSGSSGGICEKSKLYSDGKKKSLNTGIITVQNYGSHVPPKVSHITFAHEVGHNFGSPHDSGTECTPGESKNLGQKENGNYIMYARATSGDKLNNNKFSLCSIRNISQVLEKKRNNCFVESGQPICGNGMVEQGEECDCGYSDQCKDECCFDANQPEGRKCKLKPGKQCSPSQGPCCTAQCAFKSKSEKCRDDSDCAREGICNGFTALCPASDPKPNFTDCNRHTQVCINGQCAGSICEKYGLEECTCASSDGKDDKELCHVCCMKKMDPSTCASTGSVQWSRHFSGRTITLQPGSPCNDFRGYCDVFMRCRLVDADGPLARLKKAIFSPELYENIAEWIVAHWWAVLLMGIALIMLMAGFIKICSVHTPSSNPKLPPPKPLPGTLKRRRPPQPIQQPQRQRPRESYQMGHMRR
# proKLK7 act = activators of human kallikrein-7 zymogen; purified proKLK7, EDANS-DABCYL substrate fluorescence; 100% is mature enzyme control, 0% vehicle; activation, % at 7 µM; 370,000 compounds, 0.9% hits; AID 652039;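 active means activation above the mean of all tested compounds plus 3 SD, computed per campaign excluding outliers beyond control limits, cut at about 13% in these data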
# ADAM17 inh = inhibits human ADAM17. AID 720648. P78536. inhibition, % at 6.95 µM. recombinant ADAM17, EDANS/DABCYL FRET peptide cleavage. 370,000 compounds, 0.83% hits;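 active means inhibition above the mean of compounds lying between control limits plus 3 SD, set per campaign, cut at about 8.5% in these data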;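 further: 0% = DMSO-only wells as the low control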
# Starred values were filed as active, the others as inactive; i = inactive; . = no result given. This is a sample that favours compounds with a hit; in the whole collection about 4.7% have one here.
SMILES,rCAG RNA binder,DSG3 Ab inh,MPTP inh,ADAM10 inh,proKLK7 act,ADAM17 inh
CCOC(=O)c1[nH]c2cc(OC)c(OC)cc2c1NC(=O)c1ccc2c(c1)OCO2,10,17*,2,-8,0,-5
COC(=O)c1cc(NC(=O)CN(c2ccccc2OC)S(=O)(=O)c2ccccc2)ccc1Cl,7,105,-1,12,0,8
CC(=O)c1ccc(NC(=O)c2cn(-c3ccccc3)nc2-c2ccncc2)cc1,1,69*,0,-9,0,-4
CC1CCCN(C(=O)CSc2nnc(-c3cccnc3)n2C2CCCCC2)C1 (stereo not drawn),-11,61*,30,-6,1,-4
Cc1cc2oc(=O)cc(CN3CCCC3)c2cc1C,9,.,0,-53,1,-11
O=C(O)c1ccccc1-c1ccc(/C=c2\sc3nc4cc(Br)cnc4n3c2=O)o1,.,43*,0,.,.,.
Cc1ccc(-c2nc3cccnc3o2)cc1NC(=O)COc1ccc(Cl)cc1C,-1,100,2,-10,0,-4
Cc1[nH]nc(C(F)(F)F)c1N=NN1CCOCC1,0,86,2,-8,0,-3
Cc1cc2cc(CNC(=O)Cc3cccs3)ccc2n1C,.,64*,1,.,.,.
Cc1cc(C)cc(C(=O)OCCCN(C)C2CN(Cc3cn(Cc4cccc(F)c4)nn3)S(=O)(=O)C2)c1 (stereo not drawn),2,.,.,4,0,3
COc1ccc(CNC(=O)c2ccc(-c3ccccc3)cc2)cc1OC,-2,76*,15,3,0,-3
Cc1c(N=C2NN=C(c3ccc(Cl)cc3)CS2)c(=O)n(-c2ccccc2)n1C,5,102,0,2,0,-3
Cc1c(-c2ccc(Cl)cc2)oc(=O)c2c(N)n(-c3ccccc3)nc12,-1,-17*,1,-11,1,-5
COc1cc(NS(=O)(=O)c2ccc(NC(=S)NC(C)=O)cc2)nc(OC)n1,11,109,1,-1,0,2
Cc1ccc(N(C)c2nc(N)nc(N)c2N=O)cc1,-74,.,.,-25,44*,-6
Cc1ccc(-c2nc(NC(=O)CSc3cc(C)c4ccccc4n3)ns2)cc1,2,-0.3*,0,-6,1,-2
COc1ccc(C2=Nn3c(nnc3-c3ccccc3Cl)SC2)cc1OC1CCCC1,1,105,-1,4,0,0
COc1ccccc1C(=O)N1CCN(Cc2ccc3c(c2)OCO3)CC1,-5,114,0,0,0,-3
CCOc1ccc2nc(NC3=NC(c4ccc(OC)cc4)CC(=O)N3)nc(C)c2c1 (stereo not drawn),23,124,2,-218,0,-62
O=C(COc1ccccc1)OCc1csc(Nc2ccccc2)n1,-4,97,2,19,1,3
N#CC1c2ccccc2C=CN1C(=O)c1ccccc1 (stereo not drawn),-1,93,5,1,0,-2
Nc1ccc(N=Nc2ccccc2)c(N)n1,5,.,0,-30,1,-1
C/C(C=NNC(=O)CSc1nc2ccccc2n1Cc1ccccc1Cl)=C\c1ccccc1,4,.,.,4,0,5
O=C(NC1CCCCC1)Oc1cc2oc(=O)sc2cc1Br,33,.,8,26*,1,4
Cc1nc2ccc(NC(=O)c3ccc(S(=O)(=O)N4CCOCC4)cc3)cc2s1,1,81*,1,15,-1,4
SMILES,rCAG RNA binder,DSG3 Ab inh,MPTP inh,ADAM10 inh,proKLK7 act,ADAM17 inh
Cc1cccc(N=Nc2c(N)n[nH]c2-c2ccc(Cl)cc2)c1,40*,101,5,10,0,7
Cc1ccc(NC(=O)c2c3c(nc4ccccc24)CCC3)cc1S(=O)(=O)N(C)C,23,45*,-1,3,0,1
CCCc1nc2ccccc2c(C(=O)OCC(=O)Nc2cccc(S(=O)(=O)N3CCOCC3)c2)c1CC,12,101,11,32*,1,17*
O=C(COC(=O)/C=C/c1ccccc1)Nc1ccc2c(c1)OCCO2,0,-4.7*,0,-3,0,-4
CCOc1ccc2c(c1)C(NC(C)=O)C(=O)N2CCN1CCOCC1 (stereo not drawn),1,81*,0,-7,0,-2
O=C(OCC#CCSc1nnc(-c2cccc3ccccc23)o1)c1ccccc1F,.,.,.,-2,.,-2
O=C1NC(c2ccc(Br)cc2)c2c(-c3ccccc3)n[nH]c21 (stereo not drawn),1,.,.,-11,0,-1
CCOc1cccc(C(=O)Nc2ccc(N3CCN(S(C)(=O)=O)CC3)cc2)c1,-3,-22*,-1,0,-1,-5
CCCCCCCCN1C(=O)[C@@H](CC(=O)N2CCOCC2)C[C@@]2(C(=O)OC)C1=C[C@H](C1CCCC1)O[C@@H]2C,6,.,.,12,1,4
O=[N+]([O-])c1cccc(OC[C@@H](O)CN2CCC(C(O)(c3ccccc3)c3ccccc3)CC2)c1,1,.,.,4,0,3
O=C(NCc1ccccc1)[C@H]1CCCN1C(=O)[C@H]1CCCN1C(=O)c1ccc(Cl)cc1,0,.,.,-14,0,-3
Cc1ccc2c(c1)[C@@H]1[C@H](CO2)[C@H](c2ccccc2)[C@@]2(C)C(=O)N[C@H](C)C(=O)N12,-4,106,-3,-2,0,-2
CCNC(=O)N(C(=O)NCC)n1c(C)nnc1C,-2,109,0,4,16*,0
CCC1Sc2ccc(S(=O)(=O)CCC(=O)N3CCc4ccccc43)cc2NC1=O (stereo not drawn),2,102,-1,-4,-1,2
Cc1ccc(S(=O)(=O)N(Cc2cc3cc4c(cc3[nH]c2=O)OCCO4)CC2CCCO2)cc1 (stereo not drawn),10,82*,0,-188,-4,-66
C=CCn1c(SCc2ccc(C(=O)Nc3nccs3)cc2)nnc1-c1ccc(C)c(Cl)c1,8,105,6,8,-1,8.8*
O=C(CCCn1c(=O)[nH]c2ccccc2c1=O)NCCSCc1ccccc1,-5,23*,0,-1,0,3
COc1ccc(NC(=O)CSc2nnnn2Cc2ccccc2)cc1,-1,65*,0,-2,0,5
CCOC(=O)[C@]12CCCC3=C1N(CCC3)C(=O)[C@@H](CC(=O)NCCCOC)C2,0,.,.,3,0,-1
O=c1c2cc(C(F)(F)F)ccc2sn1-c1ccccc1,2,68*,32,-9,0,-3
Cc1ccccc1C(=O)Nc1ccc(C(=O)O)cc1NC(=O)c1ccccc1C,3,92,-1,-2,0,-7
